# According to PubChem BioAssay (Tox21):
# Where “and” joins values, the source holds several entries; their conditions need not be identical. Equal values may be shown once. A number with no mark means an inactive call. Results filed as inconclusive are left out. A call without a number means that no potency is given here. Calls of active or inactive are those of the source. Unless noted, the call rests on the fitted dose curve; in most records, active means well fitted curve in the direction sought with a large enough effect in the repeat runs; inconclusive means weak or mixed curves; inactive means no such curve, though single readings can be large; an effect the other way counts as inactive or inconclusive.
# What was measured:
# [1] = biological target: Progesterone receptor (Homo sapiens) (UniProt P06401); assay: qHTS assay to identify small molecule antagonists of the progesterone receptor (PR) signaling pathway (AID 1346795; active means well fitted inhibition curve with a large enough effect in the signal ratio in the repeat runs, not every such curve was filed as active; the % refers to the signal ratio; further: potency means the concentration at half of the fitted maximal effect)
# Procedure, shortened: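 PR-UAS-bla HEK293T cells carrying a UAS-driven beta-lactamase reporter were plated in medium with 2% charcoal-stripped FBS and rested 6 hr at 37C. Compounds were added with 1 nM R5020 (final) for 16 hr, then FRET substrate loaded 2 hr at room temperature.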
# [2] = qHTS assay to identify small molecule antagonists of the progesterone receptor (PR) signaling pathway - cell viability counter screen (AID 1346798); further: series mostly up to about 92 µM; nearly all actives have a fitted effect of over 50% in size
# Procedure, shortened: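 PR-UAS-bla HEK293T cells in medium with 2% charcoal-stripped FBS were treated with compounds plus R5020 for 16 hr at 37C. Cell viability was then read by CellTiter-Glo luminescence after 30 min at room temperature in the same wells.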
# [3] = qHTS assay to identify small molecule antagonists of the TGF-beta/Smad signaling pathway - cell viability counter screen (AID 1346824); further: nearly all actives have a fitted effect of over 50% in size
# Procedure, shortened: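 Cytotoxicity counter-screen run in the same wells as the beta-lactamase Smad reporter read: CellTiter-Glo luminescence after 30 min at room temperature. HEK 293T SBE-bla cells had 5 hr compound exposure at 37 C with TGF-beta1 (0.25 ng/mL stock).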
# [4] = qHTS assay to identify small molecule agonists of the TGF-beta/Smad signaling pathway - cell viability counter screen (AID 1346829); further: top concentration of the series differs between compounds; nearly all actives have a fitted effect of over 45% in size
# Procedure, shortened: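 Here the cytotoxicity of library compounds is measured in SBE-bla HEK 293T cells treated for 5 hr, using CellTiter-Glo added to wells already read for the beta-lactamase reporter.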
# [5] = qHTS assay to identify small molecule agonists of the TGF-beta/Smad signaling pathway (AID 1346859; active means well fitted activation curve with a large enough effect in the signal ratio in the repeat runs, not every such curve was filed as active; the % refers to the signal ratio; further: series mostly up to about 77 µM)
# Procedure, shortened: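 HEK 293T cells stably carrying a beta-lactamase reporter driven by the Smad binding element were seeded overnight, exposed to DMSO-dissolved compounds for 5 hr at 37 C, 5% CO2, then loaded with FRET substrate for 2 hr at room temperature.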
# [6] = biological target: Thyrotropin-releasing hormone receptor (Homo sapiens) (UniProt P34981); assay: qHTS assay to identify small molecule antagonists of the thyrotropin-releasing hormone receptor (TRHR) signaling pathway (AID 1346877; active means well fitted inhibition curve with a large enough effect in the repeat runs, not every such curve was filed as active; further: series mostly up to about 51 µM)
# Procedure, shortened: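 In this cell-based calcium flux format, HEK293 cells expressing TRHR received test compound for 5 min before the agonist TRH (1 nM final). Dye loading lasted 2 h at 37 °C.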
# [7] = biological target: Thyrotropin-releasing hormone receptor (Homo sapiens) (UniProt P34981); assay: qHTS assay to identify small molecule agonists of the thyrotropin-releasing hormone receptor (TRHR) signaling pathway (AID 1346891; calls by dose curve; further: series mostly up to about 58 µM)
# Procedure, shortened: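 TRHR-expressing HEK293 cells were plated 18 h at 37 °C/5% CO2, loaded with calcium dye 2 h at 37 °C, then given compound in DMSO; fluorescence was read kinetically for 3 min at 1 s intervals.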
# [8] = Human pregnane X receptor (PXR) small molecule agonists, qHTS cell viability counter screen (AID 1346977); further: nearly all actives have a fitted effect of over 50% in size
# Procedure, shortened: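 PXR-Luc HepG2 cells in medium with 5% charcoal-stripped FBS were pre-incubated 5hr, then exposed to compounds for 24hr at 37C. Viability was read in the same wells by CellTiter-Fluor fluorescence, reagent added after 23hr with a 1hr incubation.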
# [9] = Caspase-3/7 induction in CHO-K1 cells by small molecules, qHTS cell viability counter screen (AID 1346979); further: nearly all actives have a fitted effect of over 35% in size; further: potency means the concentration at half of the fitted maximal effect
# Procedure, shortened: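 Wild-type CHO-K1 cells were seeded at 1,500 per well, rested 5hr at 37 C, then exposed to compounds in DMSO. After 16hr, CellTiter-Fluor reagent was added and fluorescence read 1hr later as the viability measure.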
# [10] = Caspase-3/7 induction in CHO-K1 cells by small molecules, qHTS assay (AID 1346980); further: nearly all actives have a fitted effect of over 15% in size
# Procedure, shortened: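 Luminescent Caspase-Glo 3/7 read (30min, room temperature) quantified apoptosis induction. Cells were wild-type CHO-K1, treated with compound for 17hr at 37 C and 5% CO2.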
# [11] = Caspase-3/7 induction in HepG2 cells by small molecules, qHTS assay (AID 1346978); further: nearly all actives have a fitted effect of over 15% in size
# Procedure, shortened: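 Caspase-3/7 induction was measured by Caspase-Glo 3/7 luminescence (30 min, room temperature) after a 17 hr compound exposure of wild-type HepG2 cells seeded at 2,000 per well and pre-incubated 5 hr.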
# [12] = Caspase-3/7 induction in HepG2 cells by small molecules, qHTS cell viability counter screen (AID 1346981); further: series mostly up to about 92 µM; nearly all actives have a fitted effect of over 30% in size
# Procedure, shortened: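 Counter screen for cytotoxicity: HepG2 exposed 16 hr to compounds, then CellTiter-Fluor viability signal (fluorescence, 1 hr reagent incubation).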
# [13] = biological target: Nuclear receptor subfamily 1 group I member 2 (Homo sapiens) (UniProt O75469); assay: Human pregnane X receptor (PXR) small molecule agonists, qHTS assay (AID 1346982); further: nearly all actives have a fitted effect of over 35% in size; further: potency means the concentration at half of the fitted maximal effect
# Procedure, shortened: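 Luminescence (ONE-Glo, 30 min RT) after 24 hr compound exposure of PXR-Luc HepG2 cells; cells rested 5 hr post-plating in 5% charcoal-stripped FBS medium.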
# [14] = biological target: Acetylcholinesterase (Homo sapiens) (UniProt P22303); assay: Acetylcholinesterase (AChE) small molecule antagonists: enzyme-based qHTS assay (AID 1347397; calls by dose curve; further: nearly all actives have a fitted effect of over 55% in size); details: Potency: AChE enzyme activity inhibition; outcome: AChE enzyme activity inhibition
# Procedure, shortened: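 Absorbance-based detection of thiocholine with DTNB served as the read-out. Recombinant human AChE was exposed to compound for 30 min at RT before a 10 min RT incubation with acetylthiocholine.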
# [15] = biological target: Acetylcholinesterase (Homo sapiens) (UniProt P22303); assay: Acetylcholinesterase (AChE) small molecule antagonists: fluorescence cell-based qHTS assay (AID 1347398; calls by dose curve; further: nearly all actives have a fitted effect of over 50% in size); details: Potency: AChE activity; outcome: AChE activity
# Procedure, shortened: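 Fluorimetric cell-based assay: intact SH-SY5Y cells, 30 min compound preincubation at 37 C, acetylthiocholine substrate with thiol probe Thiolite Green, 40 min RT development, fluorescence 490/520 nm.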
# [16] = biological target: Acetylcholinesterase (Homo sapiens) (UniProt P22303); assay: Acetylcholinesterase (AChE) small molecule antagonists: colormetric cell-based qHTS assay (AID 1347395; calls by dose curve; further: nearly all actives have a fitted effect of over 30% in size)
# Procedure, shortened: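 SH-SY5Y cells, plated overnight at 37 C, were exposed to compounds for 30 min at 37 C and 5% CO2. Acetylthiocholine plus DTNB was then added, and thiocholine from endogenous AChE was quantified colorimetrically after 90 min at 37 C.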
# [17] = biological target: Nuclear receptor subfamily 1 group I member 2 (Rattus norvegicus) (UniProt Q9R1A7); assay: Rat pregnane X receptor (rPXR) activation by small molecules, qHTS assay (AID 1346983); details: rPXR luciferase reporter cells, One-Glo luminescence, 24 h; stronger effect = higher value; further: nearly all actives have a fitted effect of over 20% in size
# Procedure, shortened: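 Luminescent readout (One-Glo luciferase, 30 min room temperature) followed 24 hr compound treatment at 37 C of rPXR cells plated 2,000 per well and preincubated 5hr; qHTS format with compounds delivered in DMSO.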
# [18] = biological target: Nuclear receptor subfamily 1 group I member 2 (Homo sapiens) (UniProt O75469); assay: CYP3A4 induction through human pregnane X receptor (PXR) by small molecules, qHTS assay (AID 1346984); further: nearly all actives have a fitted effect of over 40% in size
# Procedure, shortened: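 DPX-2 reporter cells; 24h cpd, 37C; Luciferin-IPA 3uM final x3h; One-Glo 30 min RT; lumi read.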
# [19] = biological target: Nuclear receptor subfamily 1 group I member 2 (Homo sapiens) (UniProt O75469); assay: Human pregnane X receptor (PXR) activation by small molecules, qHTS assay (AID 1346985); further: nearly all actives have a fitted effect of over 40% in size
# Procedure, shortened: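 DPX-2 cells (HepG2 co-transfected with a PXR response element and a CYP3A4-promoter luciferase construct) were seeded at 2,000 per well, rested 5 hr at 37C, then exposed to DMSO-dissolved compounds for 24 hr. Activation was read as luciferase luminescence.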
# Progesterone receptor (Homo sapiens), sequence (P06401 whole entry, looked up): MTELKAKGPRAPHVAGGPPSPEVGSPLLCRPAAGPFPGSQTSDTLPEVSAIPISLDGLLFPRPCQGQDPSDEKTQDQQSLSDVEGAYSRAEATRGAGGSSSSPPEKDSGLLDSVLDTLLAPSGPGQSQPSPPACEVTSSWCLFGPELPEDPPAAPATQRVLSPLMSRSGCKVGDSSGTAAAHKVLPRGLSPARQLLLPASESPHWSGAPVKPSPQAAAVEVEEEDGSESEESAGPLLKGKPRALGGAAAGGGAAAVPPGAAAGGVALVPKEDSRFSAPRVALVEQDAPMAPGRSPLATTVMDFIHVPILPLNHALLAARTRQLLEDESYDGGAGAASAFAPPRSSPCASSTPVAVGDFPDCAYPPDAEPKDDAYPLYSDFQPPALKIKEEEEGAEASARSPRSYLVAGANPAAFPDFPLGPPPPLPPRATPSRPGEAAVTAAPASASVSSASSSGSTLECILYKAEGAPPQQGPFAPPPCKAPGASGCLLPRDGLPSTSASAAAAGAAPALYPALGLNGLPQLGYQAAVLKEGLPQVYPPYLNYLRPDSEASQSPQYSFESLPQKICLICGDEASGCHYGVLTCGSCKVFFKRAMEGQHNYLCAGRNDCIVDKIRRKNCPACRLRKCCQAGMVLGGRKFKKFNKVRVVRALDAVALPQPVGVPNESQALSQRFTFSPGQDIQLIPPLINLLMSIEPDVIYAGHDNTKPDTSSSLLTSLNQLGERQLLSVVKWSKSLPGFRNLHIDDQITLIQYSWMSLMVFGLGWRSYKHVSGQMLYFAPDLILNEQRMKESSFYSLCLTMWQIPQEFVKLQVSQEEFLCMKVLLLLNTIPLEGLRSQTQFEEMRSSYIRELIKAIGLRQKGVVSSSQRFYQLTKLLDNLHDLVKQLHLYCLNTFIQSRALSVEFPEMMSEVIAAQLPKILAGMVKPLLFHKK
# Nuclear receptor subfamily 1 group I member 2 (Homo sapiens), sequence (O75469 whole entry, looked up): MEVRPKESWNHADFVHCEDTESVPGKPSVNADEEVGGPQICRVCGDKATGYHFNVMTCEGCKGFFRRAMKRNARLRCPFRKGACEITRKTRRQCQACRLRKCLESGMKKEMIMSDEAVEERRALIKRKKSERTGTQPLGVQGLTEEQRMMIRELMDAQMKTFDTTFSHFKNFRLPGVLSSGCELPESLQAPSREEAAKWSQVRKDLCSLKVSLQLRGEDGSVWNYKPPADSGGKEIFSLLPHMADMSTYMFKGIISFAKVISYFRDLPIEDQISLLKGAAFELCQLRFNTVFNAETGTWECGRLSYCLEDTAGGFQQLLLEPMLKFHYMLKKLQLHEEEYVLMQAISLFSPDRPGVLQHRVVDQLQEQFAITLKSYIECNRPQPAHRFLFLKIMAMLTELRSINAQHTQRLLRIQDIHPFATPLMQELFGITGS
# Thyrotropin-releasing hormone receptor (Homo sapiens), sequence (P34981 whole entry, looked up): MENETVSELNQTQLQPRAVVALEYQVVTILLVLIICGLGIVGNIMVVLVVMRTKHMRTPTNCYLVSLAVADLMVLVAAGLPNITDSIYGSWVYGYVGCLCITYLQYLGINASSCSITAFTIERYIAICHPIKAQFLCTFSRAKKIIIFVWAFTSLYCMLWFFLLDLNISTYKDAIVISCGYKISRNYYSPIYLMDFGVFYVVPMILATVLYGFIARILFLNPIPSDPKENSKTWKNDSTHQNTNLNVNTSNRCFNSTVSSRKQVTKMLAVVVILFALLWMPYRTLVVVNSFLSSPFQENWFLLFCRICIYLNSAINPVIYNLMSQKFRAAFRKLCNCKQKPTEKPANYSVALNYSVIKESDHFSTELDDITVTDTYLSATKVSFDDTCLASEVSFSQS
# Acetylcholinesterase (Homo sapiens), sequence (P22303 whole entry, looked up): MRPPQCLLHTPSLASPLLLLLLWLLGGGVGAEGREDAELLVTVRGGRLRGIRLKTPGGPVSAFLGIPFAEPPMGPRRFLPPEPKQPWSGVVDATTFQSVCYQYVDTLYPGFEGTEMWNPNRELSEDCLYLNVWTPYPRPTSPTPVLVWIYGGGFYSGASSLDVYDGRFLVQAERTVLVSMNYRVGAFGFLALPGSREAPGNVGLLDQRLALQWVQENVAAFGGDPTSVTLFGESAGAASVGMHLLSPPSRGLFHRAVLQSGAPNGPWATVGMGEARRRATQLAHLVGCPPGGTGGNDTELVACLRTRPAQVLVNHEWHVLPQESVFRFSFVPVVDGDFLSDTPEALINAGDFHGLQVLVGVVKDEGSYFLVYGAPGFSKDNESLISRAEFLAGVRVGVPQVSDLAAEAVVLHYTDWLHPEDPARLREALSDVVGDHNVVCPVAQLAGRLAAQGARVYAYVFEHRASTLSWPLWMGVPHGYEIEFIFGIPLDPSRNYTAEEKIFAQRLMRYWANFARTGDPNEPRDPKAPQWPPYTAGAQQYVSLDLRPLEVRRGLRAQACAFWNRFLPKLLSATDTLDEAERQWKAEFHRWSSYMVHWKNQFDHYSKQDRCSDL
# Nuclear receptor subfamily 1 group I member 2 (Rattus norvegicus), sequence (Q9R1A7 whole entry, looked up): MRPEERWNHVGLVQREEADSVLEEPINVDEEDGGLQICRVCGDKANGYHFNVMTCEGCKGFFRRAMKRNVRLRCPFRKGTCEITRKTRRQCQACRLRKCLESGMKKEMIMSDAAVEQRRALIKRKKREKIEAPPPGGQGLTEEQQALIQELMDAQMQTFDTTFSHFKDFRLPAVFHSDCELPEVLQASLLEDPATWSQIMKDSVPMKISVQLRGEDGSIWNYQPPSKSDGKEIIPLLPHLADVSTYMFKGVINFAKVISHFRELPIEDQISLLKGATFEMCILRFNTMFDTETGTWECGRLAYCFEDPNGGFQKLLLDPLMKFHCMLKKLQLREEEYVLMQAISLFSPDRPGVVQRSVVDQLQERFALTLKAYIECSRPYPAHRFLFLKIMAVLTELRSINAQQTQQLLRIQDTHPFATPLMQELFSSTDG
Structure (SMILES),Potency [1],Potency [2],Potency [3],Potency [4],outcome [5],Potency [6],outcome [7],Potency [8],Potency [9],Potency [10],Potency [11],Potency [12],Potency [13],Potency [14],Potency [15],Potency [16],max activation [17],outcome [18],Potency [19]
Clc1ccc(Cl)c(Cl)c1,inactive,inactive,inactive,inactive,inactive,inactive,inactive,inactive,inactive,inactive,,,,,,,,,
CCC[N+](CCC)(CCC)CCC,inactive,inactive,inactive,inactive,inactive,,inactive,inactive,inactive,inactive,inactive,inactive,inactive,inactive,inactive,,,,
C[Si](Cn1cncn1)(c1ccc(F)cc1)c1ccc(F)cc1,15.4 µM (active),inactive,inactive,inactive,inactive,inactive,inactive,,,inactive,inactive,,31.6 µM (active) and 15.4 µM (active),inactive,inactive,inactive,,,
Nc1ccc2c(c1)Cc1ccccc1-2,6.08 µM (active),inactive,inactive,inactive,inactive,inactive,inactive,inactive,inactive,,inactive,inactive,27.1 µM (active),inactive,inactive,inactive,,,
C=C(C)C(=O)OCCCCOC(=O)C(=C)C,inactive,inactive,inactive,inactive,inactive,inactive,inactive,inactive,inactive,,inactive,inactive,inactive,inactive,inactive,inactive,,,
O=C(CCl)CCl,inactive,inactive,inactive,inactive,inactive,inactive,inactive,inactive,50.3 µM (active) and 30.6 µM (active),inactive,,inactive,56.5 µM (active) and 61.1 µM (active),inactive,inactive,inactive,,,
c1ccc2c(c1)sc1ccccc12,inactive,inactive,inactive,inactive,inactive,inactive,inactive,inactive,inactive,,inactive,inactive,inactive,inactive,inactive,inactive,-3.19%,inactive,inactive
CN1CC[C@]23c4c5ccc(O)c4O[C@H]2[C@@H](O)C=C[C@H]3[C@H]1C5,inactive,inactive,inactive,inactive,inactive,,inactive,inactive,inactive,inactive,inactive,inactive,inactive,inactive,,,,,
CC(CC(C(N)=O)(c1ccccc1)c1ccccc1)N(C)C (stereo not given),inactive,inactive,,inactive,inactive,inactive,inactive,inactive,inactive,inactive,inactive,inactive,inactive,inactive,inactive,inactive,,,
C[N+]1(CCF)[C@@H]2CC[C@H]1CC(OC(=O)C(O)(c1ccccc1)c1ccccc1)C2 (stereo not given in full),inactive,inactive,inactive,inactive,inactive,inactive,inactive,inactive,inactive,inactive,,,,inactive,,inactive,,,
CC1(C)[C@H](C(=O)O[C@H](C#N)c2cccc(Oc3ccccc3)c2)[C@@H]1C=C(Br)Br,17.2 µM (active),inactive,inactive,inactive,inactive,inactive,inactive,inactive,inactive,inactive,inactive,inactive,,,,,,,
CCCC(C)(COC(N)=O)COC(=O)NC(C)C (stereo not given),inactive,inactive,inactive,inactive,inactive,inactive,inactive,inactive,inactive,inactive,inactive,inactive,inactive,inactive,inactive,inactive,,,
C[N+](C)(C)CC1CO1 (stereo not given),inactive,inactive,inactive,inactive,inactive,inactive,inactive,inactive,inactive,inactive,inactive,inactive,inactive,inactive,inactive,inactive,,,
COCc1cnc(C2=NC(C)(C(C)C)C(=O)N2)c(C(=O)O)c1 (stereo not given),inactive,inactive,inactive,inactive,inactive,,inactive,inactive,inactive,inactive,inactive,,inactive,inactive,inactive,inactive,,,
O=C(O)c1ccc(=O)[nH]c1,inactive,inactive,inactive,inactive,inactive,,inactive,inactive,,inactive,inactive,,inactive,inactive,inactive,inactive,,,
COc1ccc(C(O)(c2cncnc2)C2CC2)cc1 (stereo not given),inactive,inactive,inactive,inactive,inactive,inactive,inactive,inactive,inactive,inactive,inactive,inactive,inactive,inactive,inactive,inactive,,,
FC(F)OC(F)(F)C(F)Cl (stereo not given),inactive,inactive,inactive,inactive,inactive,inactive,inactive,inactive,inactive,inactive,,inactive,inactive,inactive,inactive,inactive,-2.15%,inactive,inactive
